Values without a mark were called inactive. Calls follow the shape of the dose curve; as a rule, active = well fitted activation curve with a large enough effect; inconclusive = small, poorly fitted or top-dose-only effect, or effect the other way; inactive = flat fitted curve, though single readings scatter.
Experiment: Cellular Toxicity (caspase-3) Renal Proximal Tubule (AID 667);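 also: cells exposed to compound for 16 hours at 37 °C before detection; 0% = DMSO basal and 100% = 10 µM staurosporine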
Details: renal proximal tubule cells; series mostly up to 91.7 µM; caspase-3 activation: at the top concentration
Description: NIH Chemical Genomics Center [NCGC]
NIH Molecular Libraries Screening Centers Network [MLSCN]
National Institutes of Environmental Health Sciences [NIEHS]
National Toxicology Program [NTP]
We have developed a 1536-well cell-based assay for quantitative high throughput screening (qHTS) against a number of cell lines to determine in vitro caspase 3/7 activity of small molecules. This particular assay uses the primary kidney proximal tubule cells freshly isolated from rat.
NCGC Assay Protocol Summary:
The Caspase-Glo 3/7 assay (Promega) is a homogeneous method to measure caspase-3 and caspase-7 activities in cultured cells. The quantitation of caspase 3/7 activity is based on the cleavage of a peptide-aminoluciferin substrate. After caspase cleaves the substrate the free aminoluciferin is liberated and serves as the substrate of luciferase, which generates the light. The luminescent signal is proportional to the amount of caspase 3/7 activity present.
Using the Caspase-Glo 3/7 assay, the amount of caspase 3/7 activity was measured in the rat kidney proximal tubule cells with complete culture medium following compound treatment for 16 hours. The assay was performed in opaque white 1536-well plates. In the screen, staurosporine and doxorubicin were used as positive controls. Library compounds were measured for their ability to cause the activation of caspase 3/7 in the cell line, as reflected by an increase in luminescence signal, in a concentration-dependent manner. Data were normalized to the controls for basal activity (DMSO only) and 100% stimulation (10 uM staurosporine). AC50 values were determined from concentration-response data modeled with the standard Hill equation.
qHTS protocol for caspase 3/7 assay in rat kidney proximal tubule cells
[Step] [Parameter] [Value] [Description]
1. Reagent; 5 uL; 1000 rat kidney proximal tubule cells/well
2. Time; 5 hr; 37 °C incubation
4. Controls; 23 nL; doxorubicin 7 pM to 100 uM & staurosporine 1.4 pM to 20 uM
5. Time; 16 hr; 37 °C incubation
6. Reagent; 5 uL; Caspase-Glo 3/7 reagent
7. Time; 1 hr; Room Temperature
8. Detection; Luminescence; Viewlux plate reader
Keywords: caspase 3/7, apoptosis, rat kidney proximal tubule cells, luminescence, NTPHTS, NTPHTS_NCGC, NIEHS, EPA, DSSTox, MLSMR, MLSCN, NIH Roadmap, qHTS, NCGC

Row | Structure (SMILES) | caspase-3 activation
1 | S=C1NCCN1 | 9.12%
2 | Nc1ncc([N+](=O)[O-])s1 | 9.34%
3 | COc1ccc(C=O)cc1 | -8.35%
4 | CN(C)c1ccc(N)cc1 | -6.65% [at 91.7 µM]
5 | O=C(O)c1cccc(Cl)c1 | -2.81%
6 | OC[P+](CO)(CO)CO | 13.8%
7 | C=CCBr | 0.601%
8 | CCN(N=O)C(N)=O | -3.1% [at 91.7 µM]
9 | O=C(Cl)OCc1ccccc1 | 2.21%
10 | ClP(Cl)(Cl)(Cl)Cl | -1.87% [at 91.7 µM]
11 | Cc1ccccc1[N+](=O)[O-] | 1.92%
12 | Cc1cc(Cl)ccc1O | 4.03%
13 | CC(Cl)(Cl)Cl | -1.6%
14 | Cl/C=C\Cl | -4.65%
15 | CSSC | -5.45%
16 | c1ccc(NNc2ccccc2)cc1 | -1.06% [at 91.7 µM]
17 | Nc1cc(Cl)ccc1Cl | 3.1%
18 | CCC(Cl)[N+](=O)[O-] (stereo not given) | 4.83%
19 | CCCN(CCC)c1c([N+](=O)[O-])cc(C(F)(F)F)cc1[N+](=O)[O-] | 2.71% [at 91.7 µM]
20 | Nc1cccc2ccccc12 | -1.7%

Row | Structure (SMILES) | caspase-3 activation
21 | CC(C)(C)c1ccccc1O | -7.04%
22 | COC(=O)Nc1cccc(OC(=O)Nc2cccc(C)c2)c1 | 3.01%
23 | N#CC(Br)Br | 5.07%
24 | Nc1ccc(Cc2ccc(N)c(Cl)c2)cc1Cl | 3.68%
25 | C1CC2OC2CC1C1CO1 (stereo not given) | -1.58% [at 91.7 µM]
26 | O=[N+]([O-])c1ccc(O)c([N+](=O)[O-])c1 | -9.38% [at 91.7 µM]
27 | N#CCc1ccccc1 | 4.74% [at 91.7 µM]
28 | O=c1ccc(=O)[nH][nH]1 | 3.23% [at 91.7 µM]
29 | Oc1cc(Cl)c(Cl)c(Cl)c1 | 2.79% [at 91.7 µM]
30 | N#C/C(N)=C(/N)C#N | -7.26%
31 | Cc1ccc(OP(=O)(Oc2ccc(C)cc2)Oc2ccc(C)cc2)cc1 | 9.73%
32 | CC(Cl)CCl (stereo not given) | -0.625% [at 91.7 µM]
33 | CC(C)(OOC(C)(C)c1ccccc1)c1ccccc1 | 3.04%
34 | N#CCCC#N | 0.704%
35 | CC(C)OS(C)(=O)=O | -4.64%
36 | Clc1cccc(Cl)c1 | -5.87%
37 | c1ccoc1 | 4.45% [at 91.7 µM]
38 | C=CCOCC1CO1 (stereo not given) | -2.87%
39 | C=CCCC#N | -5.45%
40 | C=CCCl | -4.82%
